Compound activity: PubChem, National Center for Advancing Translational Sciences (NCATS)
POLI inh: inhibitors of human DNA polymerase iota; Pol iota fluorescent replication assay, 10 min; hit rate 1% among 390,000; Potency, µM (top dose mostly 115 µM), most hits filed as inhibitors; Q9UNA4
Target sequence (Q9UNA4 whole entry, looked up): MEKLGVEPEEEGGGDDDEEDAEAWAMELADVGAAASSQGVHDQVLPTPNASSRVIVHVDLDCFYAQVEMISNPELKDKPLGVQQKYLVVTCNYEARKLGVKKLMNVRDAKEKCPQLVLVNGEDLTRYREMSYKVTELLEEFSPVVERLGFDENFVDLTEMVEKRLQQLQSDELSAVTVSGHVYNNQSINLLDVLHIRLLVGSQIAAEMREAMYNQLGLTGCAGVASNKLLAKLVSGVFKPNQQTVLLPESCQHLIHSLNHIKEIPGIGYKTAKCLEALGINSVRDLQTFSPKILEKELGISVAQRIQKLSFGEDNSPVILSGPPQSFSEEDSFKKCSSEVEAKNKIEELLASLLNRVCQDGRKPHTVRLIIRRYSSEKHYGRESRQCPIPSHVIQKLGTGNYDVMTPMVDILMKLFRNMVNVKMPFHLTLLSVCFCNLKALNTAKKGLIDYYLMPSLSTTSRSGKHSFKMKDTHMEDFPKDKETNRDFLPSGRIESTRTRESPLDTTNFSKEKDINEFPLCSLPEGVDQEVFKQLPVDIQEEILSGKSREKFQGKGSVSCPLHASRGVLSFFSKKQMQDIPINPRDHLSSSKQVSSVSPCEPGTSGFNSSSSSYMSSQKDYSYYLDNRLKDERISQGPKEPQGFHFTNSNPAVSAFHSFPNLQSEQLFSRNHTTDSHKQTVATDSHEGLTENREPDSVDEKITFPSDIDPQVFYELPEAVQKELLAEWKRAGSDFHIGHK
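Pol iota at 10 nM preincubated 15 min with compounds at room temperature; reaction started with fluorescent substrate, 50 nM final. Fluorescence read kinetically at 0 and 10 min; buffer-only wells as negative control.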
Pol beta inh: inhibitors of human DNA polymerase beta; Potency, µM (top dose mostly 114 µM), hits mostly inhibitors; hit rate 1.3% among 340,000; Pol beta primer extension/strand displacement, fluorescence kinetic; P06746
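Values derive from four-parameter Hill fits of normalized kinetic data: reads at 0 and 10 min following addition of 50 nM substrate to 10 nM Pol beta preincubated 15 min with compound.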
GLS inhibitor: blocks human kidney-isoform glutaminase activity. O94925. GLS enzymatic activity, qHTS titration. Potency, µM (doses to about 45.5 µM), hits mostly inhibitors. hit rate 0.21% among 410,000
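Compounds were pin-transferred onto hKGA, after which L-glutamine (1 mM solution) and a detection mix of glutamate oxidase, HRP and Amplex Red were added. Initial and 30 min RT fluorescence reads were collected.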
Pol eta inh-1: blocks human DNA polymerase eta activity | recombinant Pol eta, fluorescent DNA replication assay | Potency, µM (highest dose often 114 µM), usual class: inhibitors | hit rate 1.2% among 390,000
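Pol eta at 10 nM preincubated with compounds 15 min at room temperature; reaction started with fluorescent substrate (50 nM final) and read kinetically at 0 and 10 min.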
KAT2A inh: GCN5L2 (KAT2A) acetyltransferase inhibition. Q92830. GCN5L2 HAT assay, ThioGlo1 CoA-SH fluorescence. Potency, µM (top dose mostly 58.9 µM), hits mostly inhibitors. hit rate 0.21% among 390,000. AID 504327
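ThioGlo1-coupled HAT assay: 20nM GCN5L2, 70uM acetyl-CoA, 75uM H3(1-25) peptide, pH 7.5. Fluorescence read at 340/540nm at start and after 20 min at room temperature.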
Pol kappa inh-1: inhibitors of human DNA polymerase kappa; Potency, µM (series often up to 107 µM), most hits filed as inhibitors; purified Pol kappa, fluorescent DNA synthesis assay, 10 min; hit rate 0.53% among 400,000
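Here, compound and 10 nM enzyme are combined for 15 min at room temperature; adding 50 nM substrate (final) starts DNA synthesis, tracked by fluorescence at 0 and 10 min against buffer-only wells.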
TbPGK inh: validation of Trypanosoma brucei phosphoglycerate kinase inhibitors; shares compounds with Pol kappa inh-1; TbPGK coupled GAPDH assay, Kinase-Glo luminescence; Potency, µM (titrated, usually from 57.5 µM), most hits filed as inhibitors; hit rate 79% among 500; AID 686980; also: nearly all actives have a fitted effect of over 65% in size
POLI cherry-pick: Inhibitors of human DNA polymerase iota, confirmation | Potency, µM, hits mostly inhibitors | hit rate 77% among 1,500 | AID 720496 | shares compounds with Pol kappa inh-1 | Pol iota primer extension, TAMRA/BHQ fluorescence
GALK confirm: galactokinase (human) inhibition, confirmation; hit rate 70% among 150; purified GALK, Kinase-Glo ATP depletion luminescence; shares compounds with Pol eta inh-1; Potency, µM (doses to about 115 µM), usual class: inhibitors
GALK redox cs: redox cycling activity in phenol red-HRP assay. shares compounds with Pol eta inh-1. Phenol red-HRP H2O2 redox cycling, absorbance 600 nm. Potency, µM (series often up to 115 µM), actives largely listed as inhibitors. hit rate 40% among 150
HEK293 tox: counter-screen for GALK inhibitors: HEK293 cell cytotoxicity | shares compounds with Pol eta inh-1 | HEK-293 viability, ATP luminescence (CellTiter-Glo), 24/48 h | Potency, µM (doses to about 46.1 µM), actives largely listed as inhibitors | hit rate 10% among 170 | AID 2547
Pol kappa inh-2: confirmation of human DNA polymerase kappa inhibitors. hit rate 76% among 920. shares compounds with Pol eta inh-1. Potency, µM, usual class: inhibitors. purified Pol-kappa, fluorescent strand-displacement substrate
Pol eta inh-2: confirmation of human DNA polymerase eta inhibitors. shares compounds with Pol eta inh-1. Pol eta primer extension, TAMRA/BHQ fluorescence, 10 min. Potency, µM, hits mostly inhibitors. hit rate 64% among 2,600. AID 720502
Of the large screens only hits and unclear results are named; the others gave an inactive call (follow-up assays come after a bar, where shown). Hits are enriched below; roughly 2.4% of the tested compounds scored in any of these assays. Calls follow the shape of the dose curve; as a rule, active = well fitted curve in the direction sought with a large enough effect; inconclusive = small, poorly fitted or top-dose-only effect, or another doubt; inactive = no such curve, though single readings can be large; an effect the other way counts as inactive or inconclusive.

COc1ccc2c(C)nc(Nc3nc(C)c(C)c(=O)[nH]3)nc2c1	Pol eta inh-1 inconclusive | POLI cherry-pick 53.2 | Pol eta inh-2 75.7
Cc1ccc(NC(=O)COc2ccc(/C=N/NC(=O)CSCc3ccccc3)cc2)cc1	POLI inh inconclusive, Pol beta inh inconclusive
N#C/C(=C(/O)c1cc2ccccc2o1)c1nc2ccccc2s1	none | GALK confirm inconclusive | GALK redox cs inactive | HEK293 tox inactive
O=C(Cc1ccc(Br)cc1)NO	none (no result: Pol beta inh, GLS inhibitor, Pol eta inh-1, KAT2A inh)
Cc1cccc(NC2=C/C(=N/S(=O)(=O)c3cccs3)c3ccccc3C2=O)c1	none
Nc1c(C(=O)O)cnc2c(-c3ccc(Cl)cc3)cnn12	none | TbPGK inh inconclusive
O=[N+]([O-])c1cc(/C=N/n2c(-c3ccncc3)n[nH]c2=S)ccc1Cl	POLI inh 13µM, Pol beta inh 2.5µM, Pol eta inh-1 50µM, Pol kappa inh-1 inconclusive | POLI cherry-pick 17 | Pol eta inh-2 43
CNC(=O)C1CCC(Cn2c(=O)c3sccc3n(CC(=O)N3CCC(C)CC3)c2=O)CC1 (stereo not given)	none | TbPGK inh inactive
O=S(=O)(NCCNCC=Cc1ccc(Br)cc1)c1cccc2cnccc12	none (no result: Pol beta inh, GLS inhibitor, Pol eta inh-1, KAT2A inh)
O=C(CSc1nc(-c2ccccc2)nc2c1Cc1ccccc1O2)Nc1ccc(C(=O)O)cc1	POLI inh inconclusive, Pol beta inh 2µM, GLS inhibitor inconclusive, Pol eta inh-1 7.9µM, KAT2A inh 28µM, Pol kappa inh-1 10µM | POLI cherry-pick 9.5 | Pol kappa inh-2 42 | Pol eta inh-2 inconclusive
CS(=O)(=O)c1ccc2c(c1)sc1nc(=O)c(/C=C3/C=CC(=O)C(O)=C3)c(N)n12	POLI inh 4µM, Pol beta inh 3.2µM, Pol eta inh-1 0.79µM, KAT2A inh inconclusive, Pol kappa inh-1 7.9µM | TbPGK inh inconclusive | POLI cherry-pick 6.7 | GALK confirm 19µM | GALK redox cs inconclusive | HEK293 tox inactive | Pol eta inh-2 1.5
O=C(O)c1ccc(CSc2nc3ccc(NC(=O)c4ccccc4C(=O)O)cc3s2)cc1	POLI inh inconclusive, Pol eta inh-1 25µM | POLI cherry-pick inconclusive | Pol kappa inh-2 84 | Pol eta inh-2 inconclusive
CN(C)c1ccc(/C=C2\C(=O)/C(=C\c3ccc(N(C)C)cc3)c3ccccc32)cc1	none (no result: Pol beta inh, GLS inhibitor, Pol eta inh-1, KAT2A inh)
Cn1c(SCC(=O)Nc2nncs2)nnc1C1CC1	POLI inh inconclusive, Pol beta inh 6.3µM, GLS inhibitor inconclusive, Pol eta inh-1 22µM, Pol kappa inh-1 inconclusive | POLI cherry-pick 38 | Pol eta inh-2 30
CCOC(=O)CN1C(=O)S/C(=C/c2ccco2)C1=O	none
CCc1n[nH]c(=S)n1/N=C/c1cc(OC)cc([N+](=O)[O-])c1O	POLI inh inconclusive, GLS inhibitor inconclusive, Pol eta inh-1 20µM, KAT2A inh inconclusive | POLI cherry-pick 33.6 | Pol eta inh-2 60.1
N#Cc1ccccc1S(=O)(=O)N1CCN(C(=O)c2cc3c(s2)CCC3)CC1	POLI inh inconclusive, Pol eta inh-1 20µM, Pol kappa inh-1 inconclusive (no result: Pol beta inh) | POLI cherry-pick inconclusive | Pol kappa inh-2 inconclusive | Pol eta inh-2 inconclusive
O=C(COC(=O)c1ccccc1O)Nc1ncc(Cl)cc1Cl	POLI inh 39.8µM, GLS inhibitor inconclusive, Pol eta inh-1 17.8µM, Pol kappa inh-1 35.5µM | POLI cherry-pick inconclusive | Pol eta inh-2 26.9
C=CC(=O)N1C/C(=C/c2ccc(F)cc2)C(=O)/C(=C\c2ccc(F)cc2)C1	POLI inh 11.2µM, GLS inhibitor 10µM, Pol eta inh-1 10µM, Pol kappa inh-1 79.4µM (no result: Pol beta inh, KAT2A inh) | TbPGK inh 5.8µM | POLI cherry-pick 59.7 | Pol eta inh-2 75.7
O=C(O)C1Oc2cc3ccccc3cc2O1	POLI inh 28µM, Pol beta inh 7.9µM, GLS inhibitor inconclusive, Pol eta inh-1 18µM | POLI cherry-pick 75 | Pol kappa inh-2 8.4 | Pol eta inh-2 48
Cc1ccccc1C1=C/C(=C(\SS/C(C(=O)c2ccc(OCC(=O)O)c(Cl)c2Cl)=C2\C=C(c3ccccc3C)SS2)C(=O)c2ccc(OCC(=O)O)c(Cl)c2Cl)SS1	POLI inh inconclusive, GLS inhibitor inconclusive, Pol eta inh-1 14µM, Pol kappa inh-1 79µM (no result: Pol beta inh, KAT2A inh) | POLI cherry-pick 38 | Pol kappa inh-2 17 | Pol eta inh-2 24
O=C(CCC1CC(=O)Nc2ccccc21)NCc1ccc(F)cc1 (stereo not given)	none
CCOC(=O)CN(C(=O)c1snc(C(N)=O)c1N)C(C(=O)NC1CCCCC1)c1ccc(F)cc1 (stereo not given)	POLI inh inconclusive, Pol beta inh 20µM, Pol eta inh-1 35µM, Pol kappa inh-1 79µM | POLI cherry-pick 42 | Pol eta inh-2 inconclusive
Cc1cc(N/N=C/c2ccc(N(C)C)cc2)c2ccccc2n1	Pol eta inh-1 inconclusive
CN(C)c1ccc(NC(=O)CSc2nnc(-c3ccco3)c(-c3ccco3)n2)cc1	GLS inhibitor inconclusive
O=C(O)c1ccc(NC2=C/C(=N/S(=O)(=O)c3ccccc3)c3ccccc3C2=O)cc1	POLI inh inconclusive, Pol eta inh-1 8.91µM | POLI cherry-pick 18.9 | GALK confirm inconclusive | GALK redox cs 5.95µM | HEK293 tox 11.2µM | Pol eta inh-2 21.3
O=C1c2ccc3c4c(ccc(c24)C(=O)N1NC(=O)C(F)(F)F)CC3	POLI inh 22.4µM, Pol eta inh-1 79.4µM, Pol kappa inh-1 17.8µM | POLI cherry-pick 42.3 | Pol eta inh-2 16.9
CC(=O)c1cccc(S(=O)(=O)N2CCN(c3nc(-c4cccs4)nc4ccccc34)CC2)c1	none (no result: Pol beta inh, GLS inhibitor, Pol eta inh-1, KAT2A inh)
CN(c1ccccc1)c1ccc(/C=C(/CCC(=O)O)c2nc3ccccc3s2)cc1[N+](=O)[O-]	POLI inh 18µM, Pol eta inh-1 20µM, Pol kappa inh-1 32µM (no result: Pol beta inh, KAT2A inh) | POLI cherry-pick 47 | Pol eta inh-2 67
